# This is a sample that favours compounds with a hit; in the whole collection about 0.45% have one here.
# EPAC2 ag = EPAC2 (human) agonism. Potency, µM (titrated, usually from 154 µM), inactives show at the top dose activation, usual class: activators. Q8WZA2. hit rate 0.079% among 360,000. AID 720711. EPAC2 activation, biochemical qHTS; response scale: 100% = 6.5 mM cAMP response; further: nearly all actives have a fitted effect of over 50% in size
# Target sequence (Q8WZA2 whole entry, looked up): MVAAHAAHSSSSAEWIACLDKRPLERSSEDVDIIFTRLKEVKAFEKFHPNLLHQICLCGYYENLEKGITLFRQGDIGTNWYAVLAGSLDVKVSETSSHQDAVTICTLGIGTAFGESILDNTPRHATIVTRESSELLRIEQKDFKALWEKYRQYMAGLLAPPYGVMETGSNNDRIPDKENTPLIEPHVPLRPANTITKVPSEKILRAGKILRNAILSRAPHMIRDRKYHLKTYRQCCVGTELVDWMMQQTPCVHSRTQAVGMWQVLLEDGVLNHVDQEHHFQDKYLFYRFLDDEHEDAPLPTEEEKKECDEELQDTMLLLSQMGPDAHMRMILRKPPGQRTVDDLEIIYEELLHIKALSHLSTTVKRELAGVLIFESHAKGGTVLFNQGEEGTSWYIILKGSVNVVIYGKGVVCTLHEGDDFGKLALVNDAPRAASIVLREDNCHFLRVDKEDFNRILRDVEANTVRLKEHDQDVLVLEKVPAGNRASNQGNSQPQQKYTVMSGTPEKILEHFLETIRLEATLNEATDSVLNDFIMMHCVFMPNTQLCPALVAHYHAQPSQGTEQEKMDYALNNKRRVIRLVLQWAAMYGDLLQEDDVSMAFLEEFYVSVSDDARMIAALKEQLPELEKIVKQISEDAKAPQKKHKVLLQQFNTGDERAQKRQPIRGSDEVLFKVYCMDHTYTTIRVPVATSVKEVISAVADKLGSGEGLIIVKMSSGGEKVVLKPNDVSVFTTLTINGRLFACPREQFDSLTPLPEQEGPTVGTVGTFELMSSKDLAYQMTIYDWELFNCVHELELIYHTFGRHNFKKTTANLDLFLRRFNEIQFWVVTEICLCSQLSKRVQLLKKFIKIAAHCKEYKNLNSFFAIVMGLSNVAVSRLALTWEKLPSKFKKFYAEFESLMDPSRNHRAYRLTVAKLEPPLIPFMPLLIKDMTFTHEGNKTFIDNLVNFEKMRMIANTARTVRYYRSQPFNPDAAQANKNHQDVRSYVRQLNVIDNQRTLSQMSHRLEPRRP
#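 Guanine nucleotide exchange by EPAC2 is measured as reduced fluorescence of BODIPY-GDP once it is released from 250 nM Rap1B. Plates are read kinetically for 30 min at room temperature; results are scaled to 6.5 mM cAMP.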
# EPAC1 ag = agonists of human EPAC1; O95398; EPAC1 agonist qHTS, biochemical assay; response scale: 100% = response to 6.5 mM cAMP; Potency, µM (highest dose often 154 µM), for the others: at the highest dose activation, most hits filed as activators; hit rate 0.073% among 360,000; AID 720707; further: nearly all actives have a fitted effect of over 60% in size
#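 Multi-concentration qHTS readout: loss of Rap1B-bound BODIPY-GDP fluorescence driven by 100 nM EPAC1 with excess GDP (50 uM), monitored kinetically at room temperature; agonist response expressed relative to 6.5 mM cAMP.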
# USP1 inh = inhibitors of human USP1/UAF1 deubiquitinase | O94782 | recombinant USP1/UAF1, Ub-Rhodamine cleavage fluorescence | Potency, µM (top dose mostly 57.1 µM), for inactives: at the top dose activity change, negative = inhibition, actives largely listed as inhibitors | hit rate 0.23% among 390,000; further: on the % scale 0 is the no-effect control and ±100 the full control effect; nearly all actives have a fitted effect of over 60% in size
#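 USP1/UAF1 complex at 1 nM was preincubated with compound for 15 min at room temperature, then Ub-Rho substrate (150nM final) was added. Fluorescence (480/540 nm) was read kinetically, 6 reads every 60 seconds.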
# USP2a inh = blocks human ubiquitin-specific protease USP2a; O75604; USP2 core, Ub-CHOP2 coupled fluorogenic reporter, 485/531; Potency, µM (series often up to 38.3 µM), for inactives: at the top dose activity change, negative = inhibition, hits mostly inhibitors; hit rate 0.01% among 330,000; AID 463254;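 further: plate controls were DMSO wells for no effect and full inhibition by NEM control for full effect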
#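 USP2 core (10nM final) preincubated 30min RT with compound in 20mM Tris-HCl pH 8.0, 2mM CaCl2, 2mM beta-mercaptoethanol, 0.05% CHAPS; 25nM Ub-CHOP2 plus 25nM reporter substrate added, fluorescence (Ex485/Em531) read after 60min.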
# EPAC1 antagonist = blocks human EPAC1 exchange factor. hit rate 0.14% among 360,000. O95398. Potency, µM (top dose mostly 115 µM), for the others: top-dose activity change, negative = inhibition, most hits filed as inhibitors. AID 720709. EPAC1 GEF assay, Rap1b-BODIPY-GDP exchange fluorescence;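 further: plate controls were vehicle for no effect and positive control for full effect; nearly all actives have a fitted effect of over 50% in size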
# EPAC2 antagonist = EPAC2 (human) antagonism | Q8WZA2 | Potency, µM (highest dose often 114 µM), without a hit: top-dose activity, negative = inhibition, most hits filed as inhibitors | hit rate 0.18% among 360,000 | EPAC2 GEF exchange of Rap1B-BODIPY-GDP, fluorescence; further: on the % scale 0 is the no-effect control and ±100 the full control effect; nearly all actives have a fitted effect of over 45% in size
# Numbers without * were called inactive; i = inactive; u = inconclusive; x = no result shown; ! = a repeat was not active. The call rests on the fitted dose curve; in most records, active means well fitted curve in the direction sought with a large enough effect; inconclusive means small, poorly fitted or top-dose-only effect, or another doubt; inactive means no such curve, though single readings can be large; an effect the other way counts as inactive or inconclusive. Potency means the concentration at half of the fitted maximal effect.
SMILES,EPAC2 ag,EPAC1 ag,USP1 inh,USP2a inh,EPAC1 antagonist,EPAC2 antagonist
Cc1nc(N2CCc3ccccc3C2)[nH]c(=O)c1Cc1ccccc1,1%,3%,-18%,-6%,12%,7%
COC(=O)c1ccc(NC(=O)CSc2ccc(-c3sc(-c4ccccc4)nc3C)nn2)cc1,x,x,-5%,x,x,x
C[C@]12CC[C@@H]3c4ccc(OS(=O)(=O)O)cc4CC[C@H]3[C@@H]1CCC2=O,10%,-23%,-26%,4%,22µM*!,5%
COc1ccc2c(c1)CSC(c1ccccc1)C2=O (stereo not drawn),6%,-16%,-26%,x,6%,u
O=C1c2ccccc2-c2onc3ccc(NCCCn4ccnc4)c1c23,-86%,100µM*,28µM*,u,335%,406%
CC(Oc1ccc(Cl)cc1Cl)c1ccn[nH]1 (stereo not drawn),12%,-6%,-8%,0%,-16%,45µM*
CN1CCC2(CC1)C1CN(C)CC=C1C(C#N)=C(N)C2(C#N)C#N (stereo not drawn),23%,u,28µM*!,u,9%,13%
O=S(=O)(c1ccc(NC(=S)N/N=C/c2ccc(O)c(O)c2)cc1)N1CCOCC1,13%,11%,-8%,1%,u,-10%
O=C(Nc1ccc2nc(-c3ccco3)c(-c3ccco3)nc2c1)N1CCN(c2ccccn2)CC1,2%,2%,-15%,u,35µM*,-14%
CCn1cc2nc(SCC(=O)Nc3ccccc3C(F)(F)F)n(Cc3ccc(C)cc3)c(=O)c2n1,x,x,-14%,x,x,x
Cc1ccccc1C(=O)/C(C#N)=N/Nc1c(C)n(C)n(-c2ccccc2)c1=O,-68%,-11%,-4%,3%,-7%,79µM*
Cc1[nH]c2ccc(C(=O)OC(C)C(=O)N(C)c3ccccc3)cc2c1C (stereo not drawn),-5%,28µM*,-20%,4%,-11%,-7%
COc1ccc2ccccc2c1C1CC(=O)N2CN(C3CCCCC3)CSC2=C1C#N (stereo not drawn),8%,13%,u,-1%,-8%,-1%
CSC[C@H]1CN(c2ccccc2)C(=O)[C@@H]1CC(=O)Nc1ccccc1,-1%,-4%,-26%,x,7%,-1%
O=C1NC(=O)/C(=C/c2cccc3ccccc23)S1,-7%,-8%,-6%,-1%,u,u
O=C(NCc1ccccc1)C(C1CC1)n1c(CSCCOc2ccccc2)nc2ccccc21 (stereo not drawn),2%,11%,x,x,-9%,-10%
COC(=O)c1ccccc1-c1ccc(/C=N/NC(=O)c2cc3ccccc3o2)o1,20%,18%,-18%,1%,-3%,-3%
Cc1cc2ccccc2cc1C(=O)c1ccccc1,18%,7%,u,x,-13%,8.9µM*
Cc1c(C(=O)N(C)Cc2ccc(F)cc2)sc(=O)n1Cc1ccc(Cl)c(Cl)c1,2%,-5%,x,x,-16%,-13%
Cc1cc(/C=C2\C(=N)N3C(SCc4ccccc4)=NSC3=NC2=O)c(C)n1Cc1ccccc1,5%,-2%,-18%,2%,3%,6%
O=C1NN(c2ccccc2)C(=O)/C1=C/c1ccc(Sc2cccc3ccccc23)o1,-13%,-5%,u,0%,56µM*,5%
CCn1c(O)c(/C=N/N=C/c2ccc(OC)cc2)c2cc(C3=NNC(=O)CC3)ccc21,100µM*,11%,-15%,-8%,u,11%
O=C(O)CSc1cc(NS(=O)(=O)c2ccc(Br)cc2)c2ccccc2c1O,15%,26%,35µM*,-2%,56µM*,u
COCCN=c1scc(-c2cccs2)n1/N=C/c1ccc(O)c(O)c1O,13%,1%,-11%,-1%,56µM*,0%
Cc1ccc(S(=O)(=O)Oc2cccc(/C=N/Nc3ccc(C(=O)O)cc3)c2)cc1,-1%,1%,-26%,1%,2%,56µM*

# High-throughput results deposited in PubChem BioAssay by National Center for Advancing Translational Sciences (NCATS).
